Values joined by “and” are separate entries in the source; they are usually repeats but may differ in a detail not shown here. Equal values may be shown once. About 83,000 compounds went through this panel and 20% of them were active in at least one assay; those are over-represented in the sample as a whole.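 In brief: 96-well plates, 48 h treatment, single concentration, percent growth endpoint.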 Active and inactive are the calls of the source. How the source made its calls: active means growth percent below 10; inactive means the rest.
tested on: MDA-MB-468 breast; experiment: NCI-60 one-dose screen, 48 h (100 = growth as untreated, 0 = no growth, -100 = all killed); conditions: 10 µM unless noted

Row | Structure (SMILES) | growth
1 | Fc1ccc(/C=C/[C@@H]2C[C@@H](F)CCO2)cc1 | 84% (inactive)
2 | CCN(CC)CC(O)c1cc(-c2ccc(Cl)cc2)nc2cc(Cl)ccc12 (stereo not given) | -76.9% (active)
3 | CCOc1ccc(-n2nc(C(=O)NCc3ccccc3OC)nc2-c2cc(OC)c(OC)c(OC)c2)cc1 | 72.4% (inactive)
4 | CCCC(C)c1ccc(OCCCCCCN2CCNCC2)cc1 (stereo not given) | -58.5% (active)
5 | CC(C)(C)OC(=O)N1C/C(=C\c2ccccc2)C(=O)/C(=C/c2ccccc2)C1 | 112% (inactive)
6 | COc1ccccc1S(=O)(=O)Nc1ccc2c3c(cc(-c4ccoc4)nc13)C(=O)N2C | 39.7% (inactive)
7 | c1ccc(OCc2nnc(-c3ccc(Oc4ccccc4)cc3)o2)cc1 | 111% (inactive)
8 | N#Cc1ccc(C(F)(F)F)nc1N1CCC(C(=O)Nc2ccc(Cl)cc2)CC1 | 69.2% (inactive)
9 | C=CCOc1ccc(/C(Cl)=N/N=C(\Cl)c2cc(OC)c(OC)c(OC)c2)cc1 | 23.3% (inactive)
10 | O=[N+]([O-])c1cccc(SSc2cccc([N+](=O)[O-])c2)c1 | 109% (inactive)
11 | ClC1=C2NC=NC2n2c(nnc2-c2ccc(Cl)cc2)N1 (stereo not given) | 91.6% (inactive)
12 | COc1ccc(-c2nc3c(c(-c4ccccc4)nn3-c3ccccc3)c(-c3ccc(N4CCOCC4)cc3)c2C#N)cc1 | 97.8% (inactive)
13 | COc1cc(/C=C/C(C)=O)ccc1O | 100% (inactive) and 111% (inactive)
14 | CCOP(=O)(OCC)OC[C@]12CC[C@@H](C)[C@H](C)C1C1=CC[C@@H]3[C@@]4(C)CCCNC(C)(C)[C@@H]4CC[C@@]3(C)[C@]1(C)CC2 (stereo not given in full) | -51% (active)
15 | O=C1N=c2ccccc2=C1c1sc(=Nc2ccccc2)n(Nc2ccccc2)c1O | 123% (inactive)
16 | COc1cccc(OC(=O)c2ccccc2)c1OC(=O)c1ccccc1 | 39.4% (inactive)
17 | COc1ccc(C2C(c3ccccc3)C(=O)N2c2cc(OC)c(OC)c(OC)c2)cc1I (stereo not given) | 15.7% (inactive)
18 | Cc1cc2nc(CS)[nH]c2cc1C | 85.2% (inactive)
19 | Cc1cc2nc(CO)[nH]c2cc1C | 135% (inactive)
20 | NS(=O)(=O)c1ccc(Nc2nc(Nc3ccccc3)nc(-n3nc(-c4ccccc4)cc3-c3ccccc3)n2)cc1 | 11.7% (inactive)

Row | Structure (SMILES) | growth
21 | CCNCC(=O)Nc1ccc(C(=O)OCC)cc1 | 111% (inactive)
22 | Cc1cc2nc3c4cc(Cl)ccc4n(CC(=O)NCCN(C)C)c3nc2cc1C | 60.6% (inactive)
23 | COc1cc(-c2nc3sc4c(c3c(=O)[nH]2)CCCCCC4)cc(OC)c1OC | 20% (inactive)
24 | CCOC(=O)C(C)C(C)(O)c1ccccc1 (stereo not given) | 96.3% (inactive)
25 | CCN1c2ccccc2C(Cl)(c2ccc(N(C)C)cc2)c2ccccc21 | 86.6% (inactive)
26 | OCCCc1ccccc1 | 104% (inactive)
27 | CCN(CCNc1ccc(C)c2sc3cc(Cl)ccc3c(=O)c12)CC(C)O (stereo not given) | 62.2% (inactive)
28 | CC(Sc1nc2ccccc2c(=O)n1CCc1ccc(S(N)(=O)=O)cc1)C(=O)Nc1ccc(Cl)cc1 (stereo not given) | 84% (inactive)
29 | Oc1cccnc1CN1CCOCC1 | 97.2% (inactive) and 102% (inactive)
30 | Cc1cnc(/C=N\NC(N)=S)c2cccc(N)c12 | -27.7% (active)
31 | CNC(=O)c1cc(-c2ccc(NC(=S)Nc3cc(C(F)(F)F)cc(C(F)(F)F)c3)cc2)nc2cccnc12 | -8.04% (active)
32 | FC(F)(F)c1cccc(Nc2ccccc2)c1 | 92.7% (inactive)
33 | CCOC(=O)Nc1nc2ccccc2[nH]1 | 99.4% (inactive) and 26.8% (inactive)
34 | COc1ccc(OC)c(/C=C2\Oc3cc(OCCN4CCCC4)ccc3C2=O)c1 | 98.9% (inactive)
35 | CC1Cc2c(N(C)C)ncnc2N(C)c2ccc(Cl)cc21 (stereo not given) | 28.7% (inactive)
36 | Cc1oc(-c2ccccc2Cl)cc1C(=O)Nc1ccc(S(N)(=O)=O)cc1 | 109% (inactive)
37 | O=C(Nc1ccc(OCc2nnc(-c3ccc(Cl)cc3)o2)c(F)c1)Nc1ccc(Cl)c(Cl)c1 | 43.2% (inactive)
38 | CN(CCCNC(=O)CCOCCOCCOCCNC(=O)Cc1ccc2ccc3cccc4ccc1c2c34)CCCNc1cc(-c2ccc3ccccc3c2)nc2ccccc12 | -92.2% (active)
39 | Oc1ccc(N=Nc2ccccn2)c(O)c1 | -2.78% (active)
40 | CC1(C)CC[C@]2(C(=O)N3CCCN(CC#N)CC3)CC[C@]3(C)C(=CC[C@@H]4[C@@]5(C)CC[C@H](O)C(C)(C)[C@@H]5CC[C@]43C)[C@H]2C1 | 41.2% (inactive)
